Screening data: PubChem, National Center for Advancing Translational Sciences (NCATS)
15-hLO-2 inh – 15-hLO-2 (ALOX15B) enzyme inhibition; AID 881; purified 15hLO-2, xylenol orange hydroperoxide absorbance; O15296; actives 0.56% (n = 110,000); Potency, µM (doses to about 57.1 µM), for inactives: top-dose activity change, negative = inhibition, usual class: inhibitors; note: potency is the fitted concentration of half-maximal effect; nearly all actives have a fitted effect of over 60% in size
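Enzyme 50 nM, AA 45 uM, 25 mM Hepes pH 7.5 + 0.01% Triton X-100; cpd preinc 15 min RT, rxn 90 min RT; stop/detect with 200 uM XO + 300 uM Fe(II) in 50 mM H2SO4, 30 min; A573/A405.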
12-hLO inh – inhibitors of human 12-lipoxygenase (ALOX12); P18054; purified 12-hLO, xylenol orange hydroperoxide absorbance; Potency, µM (titrated, usually from 57.1 µM), for the others: at the top dose activity change, negative = inhibition, hits mostly inhibitors; actives 0.12% (n = 150,000); note: potency is the fitted concentration of half-maximal effect; nearly all actives have a fitted effect of over 55% in size
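Purified human 12hLO (150 nM final) was preincubated with compounds for 15 min at room temperature in 25 mM Hepes pH 7.0, 0.01% Triton X-100, then reacted with 40 uM arachidonic acid for 30 min. Hydroperoxide was detected with ferrous iron/xylenol orange.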
IMPase inh – cell-permeable inhibitors of inositol monophosphatase (IMPase); AID 901; P97697; inhibition (IP1 accumulation), % at 46.1 µM; CHO-M1 cells, IP1 accumulation, HTRF TR-FRET ratio; 120,000 tested, under 10 active; active = well fitted curve in the direction sought with a large enough effect in the signal ratio, not every such curve was filed as active; inconclusive = small, poorly fitted or top-dose-only effect, or a change in a side signal; inactive = no such curve, though single readings can be large or run the other way; the % refers to the signal ratio;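 note: cells stimulated with carbachol in lithium chloride buffer; plate controls were DMSO basal wells for no effect and reference inhibitor wells for full effect; higher means more IMPase inhibition seen as more IP1 and lower FRET ratio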
Target sequence (P97697 whole entry, looked up): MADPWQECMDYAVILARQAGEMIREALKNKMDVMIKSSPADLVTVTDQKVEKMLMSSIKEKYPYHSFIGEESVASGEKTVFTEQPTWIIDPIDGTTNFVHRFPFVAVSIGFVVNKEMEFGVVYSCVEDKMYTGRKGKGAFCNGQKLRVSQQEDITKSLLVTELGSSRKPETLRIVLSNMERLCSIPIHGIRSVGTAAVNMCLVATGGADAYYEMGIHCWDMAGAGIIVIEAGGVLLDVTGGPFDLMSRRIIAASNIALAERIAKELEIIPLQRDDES
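Measured: the HTRF emission ratio (665/620 nm) plus the 620 nm donor channel, each fitted to the Hill equation to give AC50. Cells were CHO-M1 given compounds up to 46 uM and a 30 min carbachol stimulation at 37C.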
HPGD inh – blocks human HPGD enzyme activity | Potency, µM, inactives show top-dose activity change, negative = inhibition, usual class: inhibitors | actives 4.3% (n = 150,000) | purified HPGD, NADH fluorescence kinetic, PGE2 substrate | P15428; active = well fitted inhibition curve with a large enough effect, not every such curve was filed as active; inconclusive = small, poorly fitted or top-dose-only effect, or another doubt; inactive = no such curve, though single readings can be large or run the other way; note: potency is the fitted concentration of half-maximal effect
Target sequence (P15428 whole entry, looked up): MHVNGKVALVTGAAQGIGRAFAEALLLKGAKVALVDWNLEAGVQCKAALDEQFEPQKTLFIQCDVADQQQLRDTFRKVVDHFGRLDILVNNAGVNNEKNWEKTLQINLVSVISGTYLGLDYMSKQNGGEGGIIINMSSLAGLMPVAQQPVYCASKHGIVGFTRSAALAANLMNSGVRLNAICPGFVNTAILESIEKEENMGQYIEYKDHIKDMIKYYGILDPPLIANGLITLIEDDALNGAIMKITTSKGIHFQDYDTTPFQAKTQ
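20 nM HPGD preincubated 15 min at room temperature with compound in 50 mM Tris-HCl pH 8, 0.01% Tween 20. Started with 1 mM NAD+ and 30 uM prostaglandin E2; NADH fluorescence (360/450 nm) read 5 times over 30-s intervals, last minus first.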
PNC inhibitor – blocks assembly of the perinucleolar compartment. PC3M PTB-GFP, PNC prevalence imaging, 16 h; stronger effect = lower value. activity change (PNC), negative = inhibition, % at 10 µM. actives 3.1% (n = 140,000). AID 2417;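 active = readout at or below -70, meaning at least 70% loss of cells showing the perinucleolar compartment, a nuclear body marking cancer cells; inconclusive = readout between -30 and a set limit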;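 note: plate controls were DMSO wells for no effect and camptothecin positive control wells for full effect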
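Read-out is percentage of cells bearing a perinucleolar compartment, from automated 20x imaging of fixed, Hoechst-stained PC3M PTB-GFP cells. Cells were seeded 4 h, then exposed 16 h to compound (23 nl of library stock) in duplicate plates.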
IMPase Li inh – IMPase inhibition in cells with lithium potentiation | actives 0.35% (n = 210,000) | CHO-M1 cells, IP1 TR-FRET (IP-One), carbachol + lithium | Potency, µM (doses to about 59.4 µM), for inactives: top-dose activity, negative = IMPase inhibition, usual class: inhibitors;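 note: IP1 builds up when IMPase is blocked and the TR-FRET signal falls; potency is the fitted concentration of half-maximal effect; plate controls were basal vehicle for no effect and high inhibitor control for full effect; nearly all actives have a fitted effect of over 50% in size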
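Lithium-sensitised IP1 accumulation assay; M1-expressing CHO cells treated 30 min at 37C with compound. Competitive antibody detection by time-resolved FRET followed a 10 min room-temperature lysis step.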
* marks the source's active call; other numbers are inactive results; ? = inconclusive; . = no result shown; [ ] = another dose, or the depositor's remark. An excerpt weighted towards active compounds, which were near 5.4% of everything screened. Unless noted, calls come from the whole dose curve; as a rule, active = well fitted curve in the direction sought with a large enough effect; inconclusive = small, poorly fitted or top-dose-only effect, or another doubt; inactive = no such curve, though single readings can be large; an effect the other way counts as inactive or inconclusive. Unless noted, % is set by controls: 0 for no effect and ±100 for the full control effect.

SMILES	15-hLO-2 inh	12-hLO inh	IMPase inh	HPGD inh	PNC inhibitor	IMPase Li inh
COc1cc([C@@H]2[C@H]3CN(C)CC=C3C(C#N)=C(N)C2(C#N)C#N)cc2c1OCO2	2.5%[2.29 µM]	-9.2%	-8.7	-18.9%	-98.5*	9.1%[38.3 µM]
C[C@@H]1C[C@@H]2[C@H]3CCC4=CC(=O)C=C[C@]4(C)[C@]3(Cl)[C@@H](O)C[C@@]2(C)[C@@]1(O)C(=O)CO	10.1%	-2.2%	1.6	.	.	.
Cc1cccc2cc(CN(CC3CCCO3)S(=O)(=O)c3ccccc3)c3nnnn3c12 (centres undefined)	-0.7%	1.0%	2.8	-12.2%	-21.0	-0.6%[38.3 µM]
O=C1c2ccccc2C(O)N1Cc1ccc2c(c1)OCO2 (centres undefined)	4.7%	-1.4%	6.2	15.8µM*	22.8	-3.5%[38.3 µM]
ON=C1CCCCC1	-6.9%	0.0%	.	-2.0%	.	1.3%
C/C(=C\CO)CCO	.	.	.	-4.8%	.	20.4%
Cc1ccc(-n2nnc3c(=O)n(Cc4cc(C)ccc4C)cnc32)cc1	.	-2.1%	-8.8	-3.8%	13.7	6.2%
O=c1cc(-c2cccc(O)c2)oc2c(O)c(O)ccc12	-27.0%	-27.2%	?	3.16µM*	.	14.7%
CCCCC[C@H](O)/C=C/C=C/C=C/[C@H](O)C/C=C\CCCC(=O)O	.	0.2%	.	-1.2%	.	8.5%
CC1CCc2c(C(=O)Nc3nccs3)csc2C1 (centres undefined)	25.3%	-13.9%	2.1	7.08µM*	9.6	4.5%[38.3 µM]
O=C(O)c1cccc(-c2ccc(/C=N/NC(=O)c3cccnc3)o2)c1	.	-3.8%	.	?	-83.4*	17.6%
O=C(NCc1ccccc1)C(c1ccccc1)N(Cc1ccc2c(c1)OCO2)C(=O)Cc1cccs1 (centres undefined)	.	-2.9%	2.3	-13.4%	-108.4*	24.9%
C=CC[C@](C)(Nc1ccc(OC)cc1)C(=O)OCC	.	.	.	-3.0%	.	8.2%
CC(Sc1cnc2ccccc2n1)C(=O)O (centres undefined)	-1.3%	-3.3%	?	-19.8%	-5.3	12.6µM*
Cc1cc(C(=O)C(=O)N(C)C)c(C)n1-c1ccc(Cl)cc1	.	.	.	.	.	-1.4%
N[C@@H](Cc1cc(CP(=O)(O)O)cc(-c2ccccc2Cl)c1)C(=O)O	5.5%	-3.0%	-1.5	-17.8%	.	6.5%
COc1ccc(-n2c(SCC(=O)NCC3CCCO3)nc3ccccc32)cc1 (centres undefined)	3.2%	-1.9%	-2.6	10µM*	5.4	16.4%[38.3 µM]
CC(NC(=O)/C(C#N)=C/c1ccc(Cl)c([N+](=O)[O-])c1)c1ccccc1 (centres undefined)	.	-25.2%	.	3.2%	-100.0*	2.9%
CN(C)c1nc2c(Br)c(Br)c(Br)c(Br)c2[nH]1	13.4%	-6.8%	-13.1	-19.1%	.	-7.9%
CCCc1cc(=O)[nH]c(SCc2cc(=O)oc3cc(C)c(C(C)C)cc23)n1	.	0.3%	.	15.8µM*	-7.5	0.7%
N#CC1=C(N)OC2=C(C(=O)CC(c3ccccc3)C2)C1c1ccc2c(c1)OCO2 (centres undefined)	.	-6.0%	.	28.2µM*	35.2	14.3%
CCN(C(=O)Cn1c(=O)n(CCCS(=O)(=O)C2CCCCC2)c(=O)c2ccccc21)c1cccc(C)c1	.	.	1.3	.	.	.
Cc1ccccc1-c1nccc(NCCN2CCOCC2)n1	-8.0%	.	.	.	.	3.9%
CN(C)c1cc(-c2cccc(NS(C)(=O)=O)c2)ncn1	-0.1%	.	.	.	.	7.2%
COC(=O)c1cc(NC(=O)c2c(Cl)cnn2C)cc(C(=O)OC)c1	.	0.2%	.	-9.5%	-100.8*	4.8%
SMILES	15-hLO-2 inh	12-hLO inh	IMPase inh	HPGD inh	PNC inhibitor	IMPase Li inh
CN1CC=C2C(C#N)=C(N)C(C#N)(C#N)C(c3ccsc3)C2C1 (centres undefined)	29.3%	-15.1%	-6.3	?	?	-5.0%[38.3 µM]
N#CC1=C(N)SC(N)=C(C#N)C1c1ccc([N+](=O)[O-])cc1	.	?	12.7	?	49.9	-0.9%
CS(=O)(=O)N1CCCC(C(=O)NCc2ccccn2)C1 (centres undefined)	8.9%	2.2%	-4.7	-2.1%	-110.4*	-2.6%[38.3 µM]
O=S(=O)(Nc1nc2ccccc2nc1Nc1ccc2c(c1)OCO2)c1ccc(F)cc1	.	0.4%	-7.7	.	-83.6*	.
COc1cc(C(=O)NCCCNc2ccc([N+](=O)[O-])cc2)cc(OC)c1OC	.	-6.6%	.	-13.9%	5.0	-3.6%
O=C(COC(=O)Cc1cn2ccsc2n1)Nc1nc2ccccc2s1	9.4%	-7.5%	-3.2	-3.7%	-100.0*	-16.1%[38.3 µM]
Cc1cc(Cl)ccc1OCc1n[nH]c(=S)n1C1CCCCC1	?	?	9.1	5.01µM*	-9.6	4.5%
Cc1cccc(NC2=CC(c3cccc(Br)c3)N(c3cccc(C)c3)C2=O)c1 (centres undefined)	.	.	2.9	.	.	.
Cn1c(=O)c(-c2ccc(Cl)cc2)nc2cnc(Oc3cccc(Cl)c3)nc21	-1.9%	.	.	.	.	12.6µM*
COC(=O)c1sccc1NC(=O)C1C2C=CC(C2)C1C(=O)O (centres undefined)	.	7.1%	-1.6	-4.2%	-21.3	3.7%
C=CCSSSCC=C	-10.4%	1.2%	.	28.2µM*	.	7.3%
O=C(CC1CCCCC1)NC1CCCC1	6.2%	0.6%	8.5	17.8µM*	35.9	6.8%[38.3 µM]
O=C(NC1CC1)c1ccc(CSCc2cccc(F)c2)o1	-6.3%	-1.6%	-6.2	-12.5%	-105.7*	0.5%[38.3 µM]
COC(=O)c1cc(NC(=O)c2ccc(Cn3cc(Cl)cn3)o2)cc(C(=O)OC)c1	?	-0.1%	2.6	1.26µM*	19.1	19.9%[38.3 µM]
CC(/C=N/n1c(-c2ccccc2)n[nH]c1=S)=C\c1ccco1	?	-15.4%	3.5	?	39.8	9.0%
COCCCNC(=O)/C=C/c1c(Cl)cccc1Cl	.	1.8%	.	15.8µM*	42.0	-6.6%
O=c1c(O)cccc2cc(O)c(O)c(O)c12	-9.6%	-24.8%	.	5.01µM*	.	35.4%
Cc1[nH]c2ccccc2c1N=Nc1cccc(C(=O)O)c1	.	-7.3%	-1.9	-16.4%	?	-3.4%
O=C(CN1CCCCCC1)N1c2ccccc2C=Cc2ccccc21	6.3%	3.2%	17.7	-7.2%	-105.9*	58.5%[38.3 µM]
S=C1NCCc2ccccc2C1c1ccccc1 (centres undefined)	.	28.2µM*	?	39.8µM*	-0.4	-7.2%
Cc1sc2ncn(-n3c(C)ccc3C)c(=O)c2c1C	-4.2%	-9.8%	3.5	-7.8%	31.9	-9.1%[38.3 µM]
CCOc1ccc(C(=O)OCc2nnc(-c3cccs3)o2)cc1OC	-3.9%	-6.9%	14.4	25.1µM*	?	-7.4%[38.3 µM]
